Data as given in PubChem BioAssay (NCATS).
Several values for one entry are separate records, joined by “and”; a condition that tells them apart may be missing. Identical values can stand only once. Records with an inconclusive call do not appear. The source holds several records for some structures; these can differ, active in one and inactive in another. Activity calls are given as the source filed them. Unless noted, calls follow the shape of the dose curve; as a rule, active = well fitted curve in the direction sought with a large enough effect; inconclusive = small, poorly fitted or top-dose-only effect, or another doubt; inactive = no such curve, though single readings can be large; an effect the other way counts as inactive or inconclusive.

Target: Cytochrome P450 2C9 (Homo sapiens) (UniProt P11712)
Assay: Cytochrome P450 family 2 subfamily C member 9 (CYP2C9) small molecule antagonists: luciferase biochemical (cell-free) qHTS assay (AID 1645842; active = well fitted curve in the direction sought with a large enough effect in the repeat runs; an effect the other way counts as inactive or inconclusive; also: nearly all actives have a fitted effect of over 55% in size)
Settings: P450-Glo CYP2C9 enzyme assay, luciferin luminescence; series mostly up to 57.4 µM
Method in brief: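 Luminescence, after 20 min with luciferin detection reagent, reflected CYP2C9 turnover during a 1 h NADPH-driven reaction at 37C. Enzyme-substrate mix contained 0.4% bovine serum albumin and was preincubated with compound 10 min at room temperature.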
Potency is read from the fitted curve at half-maximal effect.

Cytochrome P450 2C9 (Homo sapiens), sequence (P11712 whole entry, looked up): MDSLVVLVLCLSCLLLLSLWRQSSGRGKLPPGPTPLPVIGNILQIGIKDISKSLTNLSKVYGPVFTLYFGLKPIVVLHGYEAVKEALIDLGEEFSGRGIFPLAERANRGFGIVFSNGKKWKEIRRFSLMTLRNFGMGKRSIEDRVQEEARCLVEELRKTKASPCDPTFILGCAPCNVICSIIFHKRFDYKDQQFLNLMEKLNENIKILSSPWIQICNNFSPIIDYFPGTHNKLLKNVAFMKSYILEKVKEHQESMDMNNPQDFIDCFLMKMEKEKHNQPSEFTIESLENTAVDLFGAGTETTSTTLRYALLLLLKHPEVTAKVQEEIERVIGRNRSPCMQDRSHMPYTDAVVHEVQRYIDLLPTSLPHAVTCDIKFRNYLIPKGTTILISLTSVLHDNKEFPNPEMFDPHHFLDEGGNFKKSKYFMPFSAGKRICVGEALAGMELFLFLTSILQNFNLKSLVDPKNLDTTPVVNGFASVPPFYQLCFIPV

SMILES	Potency
Cc1cc(OCCCS(C)(=O)=O)cc(C)c1-c1cccc(COc2ccc3c(c2)OC[C@H]3CC(=O)O)c1	21.3 µM (active)
CCN1CCN(c2ccc(Nc3cc(N(C)C(=O)Nc4c(Cl)c(OC)cc(OC)c4Cl)ncn3)cc2)CC1	23.9 µM (active)
CNC(=O)c1ccc2c(C(=Nc3cccc(CN(C)C)c3)c3ccccc3)c(O)[nH]c2c1	inactive
O=C(c1ccc(C(=O)N2CCC(N3CCCC3)CC2)c(Nc2ccccc2)c1)N1CCC(N2CCCC2)CC1	inactive
CNc1nc(Nc2ccc(C(=O)N3CCOCC3)cc2OC)ncc1Cl	inactive
CC1(C)CC(=O)c2c(C(F)(F)F)nn(-c3ccc(C(N)=O)c(NC4CCC(O)CC4)c3)c2C1 (stereo unspecified)	6.01 µM (active)
O=C(CC12CC3CC(CC(C3)C1)C2)Nc1cccc2nc(NCCNCCO)ccc12	inactive
CNC(=O)c1cc(Oc2ccc(NC(=O)Nc3ccc(Cl)c(C(F)(F)F)c3)c(F)c2)ccn1	9.52 µM (active)

Test system: not listed separately
Assay: Primary qHTS for inhibitors of nuclear receptor binding SET domain protein 2 (NSD2) in an isogenic RCH-ACV NSD2 p.E1099K mutant (9B) (AID 1645876); also: nearly all actives have a fitted effect of over 70% in size
Settings: RCH-ACV (leukaemia line) NSD2 E1099K (9B) viability, CellTiter-Glo, 72 h; series mostly up to 44.9 µM

SMILES	Potency
Cc1ccc(C2=Nc3ccc(Cl)cc3OC2)cc1	inactive
CN1N=C(N)c2cn([C@@H]3O[C@H](COP(=O)(O)O)[C@@H](O)[C@@H]3O)c3ncnc1c23	2.63 µM (active)
Cc1ccc(C(=O)N(CCCN)[C@@H](c2nc3cc(Cl)ccc3c(=O)n2Cc2ccccc2)C(C)C)cc1	0.0132 µM (active)
CS(=O)(=O)c1ccc(C2=C(c3ccccc3)C(=O)OC2)cc1	inactive
CCN1CCN(c2ccc(Nc3cc(N(C)C(=O)Nc4c(Cl)c(OC)cc(OC)c4Cl)ncn3)cc2)CC1	inactive
Cc1cnc(CNC(=O)c2c(=O)c3ccc(N4CCCN(C)CC4)nc3n3c2sc2ccccc23)cn1	0.152 µM (active)
COc1ccc(-c2ccc3ncc4c(c3c2)n(-c2ccc(N3CCNCC3)c(C(F)(F)F)c2)c(=O)n4C)cn1	5.2 nM (active) and 14.6 nM (active) and 13.2 nM (active)
Nc1ncnc2c1c(-c1cccc(OCc3ccccc3)c1)cn2C1CC(CN2CCC2)C1 (stereo unspecified)	4.59 µM (active)
CC(C)Oc1cc(Nc2nc(N[C@@H](C)c3ccc(F)cn3)ncc2Cl)[nH]n1	7.42 µM (active) and 8.2 µM (active)
CNC(=O)c1ccc2c(C(=Nc3cccc(CN(C)C)c3)c3ccccc3)c(O)[nH]c2c1	16.3 µM (active) and 13.2 µM (active)
O=C(c1ccc(C(=O)N2CCC(N3CCCC3)CC2)c(Nc2ccccc2)c1)N1CCC(N2CCCC2)CC1	inactive
Cn1c(=O)c(-c2c(Cl)cccc2Cl)cc2cnc(Nc3cccc(C(=O)O)c3)nc21	inactive
CSc1cccc(Nc2ncc3cc(-c4c(Cl)cccc4Cl)c(=O)n(C)c3n2)c1	2.06 µM (active)
N#CC1(c2cccc(C(=O)Nc3cc(Oc4ccc5nc(NC(=O)C6CC6)sc5n4)ccc3F)c2Cl)CC1	1.83 µM (active) and inactive
CN1C(=O)C(Cc2c[nH]c3ccccc23)NC1=S (stereo unspecified)	inactive
C[C@@H](N)c1ccc(C(=O)Nc2ccnc3[nH]ccc23)cc1	9.34 µM (active)
COc1ccc(CCN(C)CCCOc2ccc(S(=O)(=O)c3[nH]c4ccccc4c3C(C)C)cc2)cc1OC	13.2 µM (active)
O=C(CO)N1CCC(c2[nH]nc(-c3ccc(Cl)cc3)c2-c2ccncn2)CC1	inactive
O=C(O)c1nc(=O)[nH]c(=O)[nH]1	inactive
CC1(C)CC(=O)c2c(C(F)(F)F)nn(-c3ccc(C(N)=O)c(NC4CCC(O)CC4)c3)c2C1 (stereo unspecified)	57.8 nM (active) and 83.3 nM (active)
CC(C)CNc1ccnc(NCc2csc(-c3ccccc3)n2)n1	5.9 µM (active)
O=C1CN2Cc3c(ccc(Cl)c3Cl)N=C2N1	inactive
COc1cc2c(cc1Cc1cccc(Cl)c1F)c(=O)c(C(=O)O)cn2[C@H](CO)C(C)C	7.42 µM (active)
Cc1ccc(C(=O)N(CCCN)[C@@H](c2oc3cc(Cl)ccc3c(=O)c2Cc2ccccc2)C(C)C)cc1	0.0332 µM (active)
O=C(CC12CC3CC(CC(C3)C1)C2)Nc1cccc2nc(NCCNCCO)ccc12	20.9 µM (active)
CC(=O)Nc1cccc(-n2c(=O)n(C3CC3)c(=O)c3c(Nc4ccc(I)cc4F)n(C)c(=O)c(C)c32)c1	inactive
COC1CCC(C(=O)c2ccc3nc4c(cc3c2)CCCO4)CC1 (stereo unspecified)	inactive
CNC(=O)c1cc(Oc2ccc(NC(=O)Nc3ccc(Cl)c(C(F)(F)F)c3)c(F)c2)ccn1	14.5 µM (active)
